Laboratory results reported in article PMC11006913.
Numbering of substitutions follows the chain as printed.

Experiments:
Assay in all cases: PBM; 200 nM protein, PBS
Conditions in all cases: dsDNA, one strand shown
SHOX [1] = target: SHOX (Homo sapiens, UniProt O15266 103-189)
HOXC9 [2] = target: HOXC9 (Homo sapiens, UniProt P31274 178-260, K195R)
HOXC9 [3] = target: HOXC9 (Homo sapiens, UniProt P31274 178-260)
SHOX [4] = target: SHOX (Homo sapiens, UniProt O15266 103-189, R173C)
HOXC9 [5] = target: HOXC9 (Homo sapiens, UniProt P31274 178-260, R193K)
Sequence of HOXC9 (Homo sapiens, UniProt P31274 178-260, R193K) (P31274 178-260 R193K): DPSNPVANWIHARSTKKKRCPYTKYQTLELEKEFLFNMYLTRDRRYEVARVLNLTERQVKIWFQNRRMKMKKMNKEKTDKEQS

HOXC9 [6] = target: HOXC9 (Homo sapiens, UniProt P31274 178-260, R222W)
Sequence of HOXC9 (Homo sapiens, UniProt P31274 178-260, R222W) (P31274 178-260 R222W): as the sequence (P31274 178-260 R193K) above, with K16R, R45W counted along it

PAX4 [7] = target: T1, PAX4 (Homo sapiens, UniProt O43316 9-242, R200K)
T1 sequence: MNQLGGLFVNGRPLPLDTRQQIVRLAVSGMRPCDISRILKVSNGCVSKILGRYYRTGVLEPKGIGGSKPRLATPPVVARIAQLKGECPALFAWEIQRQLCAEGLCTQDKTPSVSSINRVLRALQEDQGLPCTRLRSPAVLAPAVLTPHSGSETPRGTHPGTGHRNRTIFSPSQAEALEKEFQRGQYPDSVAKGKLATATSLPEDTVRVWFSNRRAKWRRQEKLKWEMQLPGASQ

PAX4 [8] = target: T2, PAX4 (Homo sapiens, UniProt O43316 9-242)
T2 sequence: T1 sequence with K192R

MSX2 [9] = target: MSX2 (Homo sapiens, UniProt P35548 130-214, R199I)
Sequence of MSX2 (Homo sapiens, UniProt P35548 130-214, R199I) (P35548 130-214 R199I): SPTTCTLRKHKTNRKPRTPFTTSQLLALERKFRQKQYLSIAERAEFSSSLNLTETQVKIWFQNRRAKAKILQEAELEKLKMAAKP

ALX1 [10] = target: ALX1 (Homo sapiens, UniProt Q15699 118-204, L144V)
Sequence of ALX1 (Homo sapiens, UniProt Q15699 118-204, L144V) (Q15699 118-204 L144V): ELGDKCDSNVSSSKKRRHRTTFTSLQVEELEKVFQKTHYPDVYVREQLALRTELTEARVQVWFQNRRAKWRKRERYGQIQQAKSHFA

PAX4 [11] = target: T3, PAX4 (Homo sapiens, UniProt O43316 9-242, R200Q)
T3 sequence: T1 sequence with K192Q

PITX2 = PITX2 (Homo sapiens, UniProt Q99697 72-157)
ALX1 [12] = target: ALX1 (Homo sapiens, UniProt Q15699 118-204, L144R)
Sequence of ALX1 (Homo sapiens, UniProt Q15699 118-204, L144R) (Q15699 118-204 L144R): as the sequence (Q15699 118-204 L144V) above, with V27R counted along it

PAX4 [13] = target: T4, PAX4 (Homo sapiens, UniProt O43316 9-242, F177V)
T4 sequence: T1 sequence with F169V, K192R

MSX2 [14] = target: MSX2 (Homo sapiens, UniProt P35548 130-214)
Sequence of MSX2 (Homo sapiens, UniProt P35548 130-214) (P35548 130-214): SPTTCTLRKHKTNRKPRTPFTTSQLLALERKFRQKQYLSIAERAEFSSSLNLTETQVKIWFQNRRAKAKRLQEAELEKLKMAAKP

PAX4 [15] = target: T5, PAX4 (Homo sapiens, UniProt O43316 9-242, F177Y)
T5 sequence: T1 sequence with F169Y, K192R

MSX2 [16] = target: MSX2 (Homo sapiens, UniProt P35548 130-214, F161Y)
Sequence of MSX2 (Homo sapiens, UniProt P35548 130-214, F161Y) (P35548 130-214 F161Y): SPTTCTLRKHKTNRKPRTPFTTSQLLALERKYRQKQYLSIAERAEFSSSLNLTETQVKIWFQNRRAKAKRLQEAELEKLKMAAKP

PAX4 [17] = target: T6, PAX4 (Homo sapiens, UniProt O43316 9-242, R227W)
T6 sequence: T1 sequence with K192R, R219W

ALX1 [18] = target: ALX1 (Homo sapiens, UniProt Q15699 118-204)
Sequence of ALX1 (Homo sapiens, UniProt Q15699 118-204) (Q15699 118-204): as the sequence (Q15699 118-204 L144V) above, with V27L counted along it

HOXC10 [19] = target: HOXC10 (Homo sapiens, UniProt Q9NYD6 254-340)
Sequence of HOXC10 (Homo sapiens, UniProt Q9NYD6 254-340) (Q9NYD6 254-340): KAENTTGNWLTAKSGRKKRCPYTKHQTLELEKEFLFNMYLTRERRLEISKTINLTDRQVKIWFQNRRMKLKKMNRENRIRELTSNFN

ALX3 [20] = target: ALX3 (Homo sapiens, UniProt O95076 139-225, N203Q)
Sequence of ALX3 (Homo sapiens, UniProt O95076 139-225, N203Q) (O95076 139-225 N203Q): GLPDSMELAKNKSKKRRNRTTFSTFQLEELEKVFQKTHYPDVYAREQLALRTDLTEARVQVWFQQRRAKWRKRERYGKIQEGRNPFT

HOXC10 [21] = target: HOXC10 (Homo sapiens, UniProt Q9NYD6 254-340, K271E)
Sequence of HOXC10 (Homo sapiens, UniProt Q9NYD6 254-340, K271E) (Q9NYD6 254-340 K271E): as the sequence (Q9NYD6 254-340) above, with K18E counted along it

ALX3 [22] = target: ALX3 (Homo sapiens, UniProt O95076 139-225)
Sequence of ALX3 (Homo sapiens, UniProt O95076 139-225) (O95076 139-225): as the sequence (O95076 139-225 N203Q) above, with Q65N counted along it

ALX3 [23] = target: ALX3 (Homo sapiens, UniProt O95076 139-225, L168Q)
Sequence of ALX3 (Homo sapiens, UniProt O95076 139-225, L168Q) (O95076 139-225 L168Q): as the sequence (O95076 139-225 N203Q) above, with L30Q, Q65N counted along it

ALX3 [24] = target: ALX3 (Homo sapiens, UniProt O95076 139-225, L168V)
Sequence of ALX3 (Homo sapiens, UniProt O95076 139-225, L168V) (O95076 139-225 L168V): as the sequence (O95076 139-225 N203Q) above, with L30V, Q65N counted along it

ALX3 [25] = target: ALX3 (Homo sapiens, UniProt O95076 139-225, N203S)
Sequence of ALX3 (Homo sapiens, UniProt O95076 139-225, N203S) (O95076 139-225 N203S): as the sequence (O95076 139-225 N203Q) above, with Q65S counted along it

ALX4 [26] = target: ALX4 (Homo sapiens, UniProt Q9H161 200-286)
Sequence of ALX4 (Homo sapiens, UniProt Q9H161 200-286) (Q9H161 200-286): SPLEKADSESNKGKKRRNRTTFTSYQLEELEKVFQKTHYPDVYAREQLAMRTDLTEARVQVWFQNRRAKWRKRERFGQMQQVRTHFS

ALX4 [27] = target: ALX4 (Homo sapiens, UniProt Q9H161 200-286, Q225E)
Sequence of ALX4 (Homo sapiens, UniProt Q9H161 200-286, Q225E) (Q9H161 200-286 Q225E): as the sequence (Q9H161 200-286) above, with Q26E counted along it

PRRX1 [28] = target: PRRX1 (Homo sapiens, UniProt P54821 80-166, F113S)
Sequence of PRRX1 (Homo sapiens, UniProt P54821 80-166, F113S) (P54821 80-166 F113S): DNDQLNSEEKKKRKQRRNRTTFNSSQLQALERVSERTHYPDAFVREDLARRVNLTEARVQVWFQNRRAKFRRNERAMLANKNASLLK

PRRX1 [29] = target: PRRX1 (Homo sapiens, UniProt P54821 80-166)
Sequence of PRRX1 (Homo sapiens, UniProt P54821 80-166) (P54821 80-166): as the sequence (P54821 80-166 F113S) above, with S34F counted along it

Sequence of SHOX (Homo sapiens, UniProt O15266 103-189) (O15266 103-189): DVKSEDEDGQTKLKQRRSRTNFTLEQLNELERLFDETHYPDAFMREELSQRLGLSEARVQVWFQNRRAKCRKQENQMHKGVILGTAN
Sequence of SHOX (Homo sapiens, UniProt O15266 103-189, R173C) (O15266 103-189 R173C): as the sequence (O15266 103-189) above, with R71C counted along it
Sequence of HOXC9 (Homo sapiens, UniProt P31274 178-260, K195R) (P31274 178-260 K195R): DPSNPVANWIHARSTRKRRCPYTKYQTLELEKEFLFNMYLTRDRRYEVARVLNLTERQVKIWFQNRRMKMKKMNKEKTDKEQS
Sequence of HOXC9 (Homo sapiens, UniProt P31274 178-260) (P31274 178-260): as the sequence (P31274 178-260 R193K) above, with K16R counted along it

## CGCAGTGC
SHOX [1]
  binding signal: 7.16 upbm affinity estimate (log intensity, higher = more binding, comparable within an allelic series)
HOXC9 [2]
  binding signal: 9.74 upbm affinity estimate (log intensity, higher = more binding, comparable within an allelic series)
HOXC9 [3]
  binding signal: 9.67 upbm affinity estimate (log intensity, higher = more binding, comparable within an allelic series)
SHOX [4]
  binding signal: 7.23 upbm affinity estimate (log intensity, higher = more binding, comparable within an allelic series)
HOXC9 [5]
  binding signal: 9.78 upbm affinity estimate (log intensity, higher = more binding, comparable within an allelic series)
HOXC9 [6]
  binding signal: 9.73 upbm affinity estimate (log intensity, higher = more binding, comparable within an allelic series)

## ACTGGGGG
SHOX [1]
  binding signal: 7.05 upbm affinity estimate (log intensity, higher = more binding, comparable within an allelic series)
PAX4 [7]
  binding signal: 8.98 upbm affinity estimate (log intensity, higher = more binding, comparable within an allelic series)
PAX4 [8]
  binding signal: 9.06 upbm affinity estimate (log intensity, higher = more binding, comparable within an allelic series)
MSX2 [9]
  binding signal: 9.43 upbm affinity estimate (log intensity, higher = more binding, comparable within an allelic series)
ALX1 [10]
  binding signal: 6.32 upbm affinity estimate (log intensity, higher = more binding, comparable within an allelic series)
PAX4 [11]
  binding signal: 9.22 upbm affinity estimate (log intensity, higher = more binding, comparable within an allelic series)
PITX2
  binding signal: 7.95 upbm affinity estimate (log intensity, higher = more binding, comparable within an allelic series)
SHOX [4]
  binding signal: 7.08 upbm affinity estimate (log intensity, higher = more binding, comparable within an allelic series)
ALX1 [12]
  binding signal: 6.52 upbm affinity estimate (log intensity, higher = more binding, comparable within an allelic series)
PAX4 [13]
  binding signal: 9.12 upbm affinity estimate (log intensity, higher = more binding, comparable within an allelic series)
MSX2 [14]
  binding signal: 9.41 upbm affinity estimate (log intensity, higher = more binding, comparable within an allelic series)
PAX4 [15]
  binding signal: 9.07 upbm affinity estimate (log intensity, higher = more binding, comparable within an allelic series)
MSX2 [16]
  binding signal: 9.45 upbm affinity estimate (log intensity, higher = more binding, comparable within an allelic series)
PAX4 [17]
  binding signal: 9.15 upbm affinity estimate (log intensity, higher = more binding, comparable within an allelic series)
ALX1 [18]
  binding signal: 6.23 upbm affinity estimate (log intensity, higher = more binding, comparable within an allelic series)

## AATTAGAG
SHOX [1]
  binding signal: 11.6 upbm affinity estimate (log intensity, higher = more binding, comparable within an allelic series)
PAX4 [7]
  binding signal: 11.7 upbm affinity estimate (log intensity, higher = more binding, comparable within an allelic series)
PAX4 [8]
  binding signal: 12.2 upbm affinity estimate (log intensity, higher = more binding, comparable within an allelic series)
MSX2 [9]
  binding signal: 12.1 upbm affinity estimate (log intensity, higher = more binding, comparable within an allelic series)
PAX4 [11]
  binding signal: 12 upbm affinity estimate (log intensity, higher = more binding, comparable within an allelic series)
SHOX [4]
  binding signal: 9.13 upbm affinity estimate (log intensity, higher = more binding, comparable within an allelic series)
PAX4 [13]
  binding signal: 10.4 upbm affinity estimate (log intensity, higher = more binding, comparable within an allelic series)
MSX2 [14]
  binding signal: 13.3 upbm affinity estimate (log intensity, higher = more binding, comparable within an allelic series)
PAX4 [15]
  binding signal: 10.9 upbm affinity estimate (log intensity, higher = more binding, comparable within an allelic series)
MSX2 [16]
  binding signal: 13.1 upbm affinity estimate (log intensity, higher = more binding, comparable within an allelic series)
PAX4 [17]
  binding signal: 10.8 upbm affinity estimate (log intensity, higher = more binding, comparable within an allelic series)

## GCCTGCCC
SHOX [1]
  binding signal: 7.04 upbm affinity estimate (log intensity, higher = more binding, comparable within an allelic series)
HOXC10 [19]
  binding signal: 10.1 upbm affinity estimate (log intensity, higher = more binding, comparable within an allelic series)
ALX1 [10]
  binding signal: 6.56 upbm affinity estimate (log intensity, higher = more binding, comparable within an allelic series)
ALX3 [20]
  binding signal: 7.64 upbm affinity estimate (log intensity, higher = more binding, comparable within an allelic series)
SHOX [4]
  binding signal: 7.13 upbm affinity estimate (log intensity, higher = more binding, comparable within an allelic series)
ALX1 [12]
  binding signal: 6.58 upbm affinity estimate (log intensity, higher = more binding, comparable within an allelic series)
HOXC10 [21]
  binding signal: 10 upbm affinity estimate (log intensity, higher = more binding, comparable within an allelic series)
ALX3 [22]
  binding signal: 7.67 upbm affinity estimate (log intensity, higher = more binding, comparable within an allelic series)
ALX3 [23]
  binding signal: 7.69 upbm affinity estimate (log intensity, higher = more binding, comparable within an allelic series)
ALX3 [24]
  binding signal: 7.69 upbm affinity estimate (log intensity, higher = more binding, comparable within an allelic series)
ALX1 [18]
  binding signal: 6.62 upbm affinity estimate (log intensity, higher = more binding, comparable within an allelic series)
ALX3 [25]
  binding signal: 7.72 upbm affinity estimate (log intensity, higher = more binding, comparable within an allelic series)

## CCCTCCCG
SHOX [1]
  binding signal: 6.94 upbm affinity estimate (log intensity, higher = more binding, comparable within an allelic series)
ALX4 [26]
  binding signal: 8.02 upbm affinity estimate (log intensity, higher = more binding, comparable within an allelic series)
ALX4 [27]
  binding signal: 8.18 upbm affinity estimate (log intensity, higher = more binding, comparable within an allelic series)
SHOX [4]
  binding signal: 7.03 upbm affinity estimate (log intensity, higher = more binding, comparable within an allelic series)

## ACCGGCTG
SHOX [1]
  binding signal: 7.1 upbm affinity estimate (log intensity, higher = more binding, comparable within an allelic series)
MSX2 [9]
  binding signal: 9.47 upbm affinity estimate (log intensity, higher = more binding, comparable within an allelic series)
SHOX [4]
  binding signal: 7.13 upbm affinity estimate (log intensity, higher = more binding, comparable within an allelic series)
MSX2 [14]
  binding signal: 9.51 upbm affinity estimate (log intensity, higher = more binding, comparable within an allelic series)
MSX2 [16]
  binding signal: 9.53 upbm affinity estimate (log intensity, higher = more binding, comparable within an allelic series)

## CAAGCTTG
SHOX [1]
  binding signal: 7.28 upbm affinity estimate (log intensity, higher = more binding, comparable within an allelic series)
MSX2 [9]
  binding signal: 9.71 upbm affinity estimate (log intensity, higher = more binding, comparable within an allelic series)
SHOX [4]
  binding signal: 7.33 upbm affinity estimate (log intensity, higher = more binding, comparable within an allelic series)
MSX2 [14]
  binding signal: 9.69 upbm affinity estimate (log intensity, higher = more binding, comparable within an allelic series)
MSX2 [16]
  binding signal: 9.69 upbm affinity estimate (log intensity, higher = more binding, comparable within an allelic series)

## AATAATAC
SHOX [1]
  binding signal: 9.32 upbm affinity estimate (log intensity, higher = more binding, comparable within an allelic series)
PRRX1 [28]
  binding signal: 10.6 upbm affinity estimate (log intensity, higher = more binding, comparable within an allelic series)
ALX3 [22]
  binding signal: 10.3 upbm affinity estimate (log intensity, higher = more binding, comparable within an allelic series)
PRRX1 [29]
  binding signal: 12.3 upbm affinity estimate (log intensity, higher = more binding, comparable within an allelic series)

## GCGCCAGC
SHOX [1]
  binding signal: 7.13 upbm affinity estimate (log intensity, higher = more binding, comparable within an allelic series)
MSX2 [9]
  binding signal: 9.22 upbm affinity estimate (log intensity, higher = more binding, comparable within an allelic series)
SHOX [4]
  binding signal: 6.97 upbm affinity estimate (log intensity, higher = more binding, comparable within an allelic series)
MSX2 [14]
  binding signal: 9.48 upbm affinity estimate (log intensity, higher = more binding, comparable within an allelic series)
MSX2 [16]
  binding signal: 9.39 upbm affinity estimate (log intensity, higher = more binding, comparable within an allelic series)

## CCCGGCAC
SHOX [1]
  binding signal: 7.01 upbm affinity estimate (log intensity, higher = more binding, comparable within an allelic series)
PRRX1 [28]
  binding signal: 9.16 upbm affinity estimate (log intensity, higher = more binding, comparable within an allelic series)
PITX2
  binding signal: 7.81 upbm affinity estimate (log intensity, higher = more binding, comparable within an allelic series)
SHOX [4]
  binding signal: 7.19 upbm affinity estimate (log intensity, higher = more binding, comparable within an allelic series)
PRRX1 [29]
  binding signal: 9.19 upbm affinity estimate (log intensity, higher = more binding, comparable within an allelic series)
